From PubChem BioAssay (NCATS)
Results filed as inconclusive are left out. A call without a number means that no potency is given here. Unmarked numbers belong to inactive results. Active and inactive are the calls of the source. Unless noted, calls follow the shape of the dose curve; as a rule, active = well fitted curve in the direction sought with a large enough effect; inconclusive = small, poorly fitted or top-dose-only effect, or another doubt; inactive = no such curve, though single readings can be large; an effect the other way counts as inactive or inconclusive.

Columns and labels:
[1] = P-glycoprotein substrates identified in KB-3-1 adenocarcinoma cell line, qHTS therapeutic library screen (AID 1346986); settings: KB-3-1 parental cells viability, CellTiter-Glo, 72 h; series mostly up to 44.5 µM; also: nearly all actives have a fitted effect of over 60% in size;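 also: potency is read from the fitted curve at half-maximal effect; potency is for cytotoxicity meaning loss of cell viability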
How it was run: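 KB-3-1 parental and colchicine-selected P-gp-overexpressing KB-8-5-11 cells (colchicine omitted during assay), 500 cells/well, dosed in dose-response for 72 h at 37 °C; CellTiter-Glo luminescence. Cytotoxic: curve class -1.1 to -2.4, max response >50%, AC50 < 10 uM.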

[2] = P-glycoprotein substrates identified in KB-8-5-11 adenocarcinoma cell line, qHTS therapeutic library screen (AID 1346987); settings: KB-8-5-11 (P-gp overexpressing) viability, CellTiter-Glo, 72 h; series mostly up to 44.5 µM; also: nearly all actives have a fitted effect of over 65% in size; also: potency is read from the fitted curve at half-maximal effect
How it was run: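 KB-8-5-11, a colchicine-selected P-gp-overexpressing KB-3-1 subline, was grown without colchicine for the assay. Cells were seeded at 500 cells/well, dosed in concentration-response and incubated 72 h at 37 degree C, 5% CO2. Viability was read by CellTiter-Glo luminescence.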

[3] = Natriuretic polypeptide receptor (hNpr1) antagonism - Pilot counterscreen GloSensor control cell line (AID 1347045; calls by dose curve); settings: HEK293 cGMP GloSensor cells, SNP-stimulated luminescence, 20 min; series mostly up to 38.3 µM
How it was run: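 HEK293 cGMP GloSensor cells preloaded 2 h with 2% GloSensor reagent, then compound 30 min before baseline luminescence read. Stimulated with 50 uM sodium nitroprusside, 20 min at room temperature, then read again; counterscreen for Npr1 antagonism.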

[4] = target: Atrial natriuretic peptide receptor 1 (Homo sapiens) (UniProt P16066); assay: Natriuretic polypeptide receptor (hNpr1) antagonism - Pilot screen (AID 1347049; calls by dose curve;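 also: agonist-evoked cGMP luminescence read 20 min after hNppA addition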); settings: hNpr1 cells, antagonist mode cGMP read-out; series mostly up to 57.5 µM
How it was run: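 HEK293 cells expressing hNpr1 and GloSensor cGMP luciferase, 1500/well, loaded with 2% GloSensor reagent 2 h, compound 30 min at room temperature; luminescence read before and 20 min after 0.1 nM hNppA stimulation.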

[5] = target: Atrial natriuretic peptide receptor 2 (Homo sapiens) (UniProt P20594); assay: Natriuretic polypeptide receptor (hNpr2) antagonism - Pilot subtype selectivity assay (AID 1347050; calls by dose curve); settings: NPR2-expressing cells, cGMP antagonist-mode read-out; series mostly up to 38.3 µM
How it was run: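 HEK293 cells expressing hNpr2 and a GloSensor cGMP luciferase sensor, 1500/well, preloaded 2 h with 2% GloSensor reagent, compound 30 min, then 1 nM hNppC for 20 min. Antagonism from luminescence after versus baseline pre-read; LOPAC in 1:5 titrations.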

Chain of Atrial natriuretic peptide receptor 2 (Homo sapiens) (P20594 whole entry, looked up): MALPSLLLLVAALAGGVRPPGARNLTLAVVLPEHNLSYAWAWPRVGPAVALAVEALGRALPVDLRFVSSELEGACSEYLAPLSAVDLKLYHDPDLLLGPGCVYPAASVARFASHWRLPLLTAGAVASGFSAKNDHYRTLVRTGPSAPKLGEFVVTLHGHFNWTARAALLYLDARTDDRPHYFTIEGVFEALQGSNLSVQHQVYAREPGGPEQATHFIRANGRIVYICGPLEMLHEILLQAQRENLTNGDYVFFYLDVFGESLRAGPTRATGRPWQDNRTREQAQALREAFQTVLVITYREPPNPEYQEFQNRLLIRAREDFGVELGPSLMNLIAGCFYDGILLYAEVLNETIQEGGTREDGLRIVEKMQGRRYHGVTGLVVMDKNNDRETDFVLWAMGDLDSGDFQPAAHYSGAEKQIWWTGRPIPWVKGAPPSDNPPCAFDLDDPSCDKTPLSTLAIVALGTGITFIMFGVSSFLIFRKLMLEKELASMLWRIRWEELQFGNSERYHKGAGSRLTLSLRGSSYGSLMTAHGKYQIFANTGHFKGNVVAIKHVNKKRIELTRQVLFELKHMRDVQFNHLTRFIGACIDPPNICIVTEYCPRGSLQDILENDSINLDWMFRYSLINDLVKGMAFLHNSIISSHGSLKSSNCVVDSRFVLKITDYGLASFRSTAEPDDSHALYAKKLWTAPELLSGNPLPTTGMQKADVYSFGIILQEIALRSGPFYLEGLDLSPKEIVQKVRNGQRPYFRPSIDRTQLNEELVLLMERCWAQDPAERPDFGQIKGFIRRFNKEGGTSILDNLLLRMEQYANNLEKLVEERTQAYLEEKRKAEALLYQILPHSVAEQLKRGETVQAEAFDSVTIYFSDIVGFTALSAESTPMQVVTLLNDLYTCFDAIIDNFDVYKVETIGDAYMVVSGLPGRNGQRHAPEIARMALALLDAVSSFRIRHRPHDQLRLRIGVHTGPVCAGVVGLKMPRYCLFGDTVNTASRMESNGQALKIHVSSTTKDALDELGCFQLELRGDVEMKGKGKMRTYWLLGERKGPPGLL
Chain of Atrial natriuretic peptide receptor 1 (Homo sapiens) (P16066 whole entry, looked up): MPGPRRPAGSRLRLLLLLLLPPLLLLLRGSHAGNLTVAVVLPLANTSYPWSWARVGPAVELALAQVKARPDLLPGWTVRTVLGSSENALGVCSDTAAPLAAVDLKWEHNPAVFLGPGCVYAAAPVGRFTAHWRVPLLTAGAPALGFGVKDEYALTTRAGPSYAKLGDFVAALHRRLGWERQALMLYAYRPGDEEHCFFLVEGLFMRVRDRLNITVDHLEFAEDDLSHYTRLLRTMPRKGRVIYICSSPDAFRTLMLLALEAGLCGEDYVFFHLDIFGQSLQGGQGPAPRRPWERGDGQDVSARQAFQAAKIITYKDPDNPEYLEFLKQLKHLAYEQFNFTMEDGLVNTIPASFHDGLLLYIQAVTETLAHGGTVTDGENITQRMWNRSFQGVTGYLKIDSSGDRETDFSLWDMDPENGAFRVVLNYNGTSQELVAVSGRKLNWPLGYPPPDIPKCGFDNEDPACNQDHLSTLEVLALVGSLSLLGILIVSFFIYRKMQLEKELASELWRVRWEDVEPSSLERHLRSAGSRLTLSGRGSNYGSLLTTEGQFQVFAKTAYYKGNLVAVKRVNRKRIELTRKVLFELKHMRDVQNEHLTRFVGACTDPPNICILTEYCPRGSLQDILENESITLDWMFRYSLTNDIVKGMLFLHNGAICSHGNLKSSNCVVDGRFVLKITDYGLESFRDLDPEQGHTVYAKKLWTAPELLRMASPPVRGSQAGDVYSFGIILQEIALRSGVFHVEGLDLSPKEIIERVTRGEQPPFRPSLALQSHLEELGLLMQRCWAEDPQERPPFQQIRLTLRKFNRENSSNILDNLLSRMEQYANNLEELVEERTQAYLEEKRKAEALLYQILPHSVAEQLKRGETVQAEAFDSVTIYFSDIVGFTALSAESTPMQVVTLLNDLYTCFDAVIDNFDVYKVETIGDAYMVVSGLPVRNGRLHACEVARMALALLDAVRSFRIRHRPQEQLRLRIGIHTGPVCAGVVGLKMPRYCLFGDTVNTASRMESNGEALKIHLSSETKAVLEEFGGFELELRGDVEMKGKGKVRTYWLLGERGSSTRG

**Q.** What does the source list for `Oc1ccc2c3c1O[C@H]1[C@H](N(CCCl)CCCl)CC[C@@]4(O)[C@@H](C2)N(CC2CC2)CC[C@]314`?
**A.** outcome [1]: inactive [at 9.29 µM]; activity change, negative = cytotoxicity [2]: 0.87% [at 9.29 µM]

**Q.** With `COC(=O)C1(C)CCC(O)C2(C)c3cc(O)c(C(C)C)cc3C(O)C(OC(C)=O)C12` (stereo not given) as the compound, how does the Potency [1] read?
**A.** inactive

**Q.** And the Potency [2]?
**A.** inactive

**Q.** What does the source list for `C/C=C(\C)C(=O)OC1CC2C(CC=C3CC(OC4CC(OC)C(OC5CC(OC)C(OC6OC(C)C(OC7OC(CO)C(O)C(O)C7O)C(OC)C6O)C(C)O5)C(C)O4)CCC32C)C2(O)CCC(C(C)=O)C12C` (stereo not given)?
**A.** outcome [1]: inactive [at 9.29 µM]; activity change, negative = cytotoxicity [2]: 9.6% [at 9.29 µM]

**Q.** With `COC1CC(=O)C23C(=O)NC(CC(C)C)C2C(C)=C(C)C(OO)C3/C=C(\C)CCC(O)C1O` (stereo not given) as the compound, how does the Potency [1] read?
**A.** inactive

**Q.** What about the Potency [2] of the same compound?
**A.** inactive

**Q.** Which results are given for `C=C[C@H]1[C@H](O[C@@H]2O[C@H](CO)[C@@H](O)[C@H](O)[C@H]2O)OC=C2C(=O)OCC[C@H]21`?
**A.** Potency [1]: inactive; Potency [2]: inactive

**Q.** For `C=C(CO)C(=O)O[C@H]1C/C(C)=C/CC/C(CO)=C/[C@H]2OC(=O)C(=C)[C@H]12`, which Potency [1] is on record?
**A.** inactive

**Q.** And the Potency [2]?
**A.** inactive

**Q.** Which results are given for `CC1=CC2/C=C(\C)CCC(O)C3OC(C)(C)OC3CC(=O)OC23C(=O)NC(CC(C)C)C3C1C` (stereo not given)?
**A.** Potency [1]: inactive; Potency [2]: inactive

**Q.** With `COC1=CC(=O)O[C@@H](/C=C/c2ccccc2)C1` as the compound, how does the Potency [1] read?
**A.** inactive

**Q.** And the Potency [2]?
**A.** inactive

**Q.** What does the source list for `CC1=C2C(=O)C3[C@@H](CC=C4C[C@@H](O)CC[C@@]43C)[C@@H]2CC[C@]12O[C@@H]1C[C@H](C)CN[C@H]1[C@H]2C` (stereo not given in full)?
**A.** Potency [1]: inactive; Potency [2]: inactive

**Q.** For `COCC1OC(=O)c2coc3c2C1(C)C1=C(C3=O)C2CCC(=O)C2(C)CC1O` (stereo not given), which Potency [1] is on record?
**A.** inactive

**Q.** What about the Potency [2] of the same compound?
**A.** inactive

**Q.** Which Potency [1] does the source give for `CCC1NC(=O)C2C(Cl)C(Cl)CN2C(=O)C(C(C)O)NC(=O)CC(c2ccccc2)NC(=O)C(CO)NC1=O` (stereo not given) here?
**A.** inactive

**Q.** What about the Potency [2] of the same compound?
**A.** inactive

**Q.** With `COC(=O)C12C(=O)C(C)(O)C(=O)C1(C)C(C)=CC1C34CCC(OC3=O)C(C)(CO)C4CCC12C` (stereo not given) as the compound, how does the Potency [1] read?
**A.** inactive

**Q.** What about the Potency [2] of the same compound?
**A.** inactive

**Q.** Which outcome [1] does the source give for `CCCCCCn1c(=O)c(C(=O)Nc2ccc(C(=O)OCCC)cc2)c(O)c2ccccc21` here?
**A.** inactive [at 9.29 µM]

**Q.** And the outcome [2]?
**A.** inactive [at 9.29 µM]

**Q.** With `C[C@@]1(C(=O)O)CC[C@]2(C)CC[C@]3(C)C4=CC(=O)c5cc(O)c(O)cc5[C@]4(C)CC[C@@]3(C)[C@@H]2C1` as the compound, how does the Potency [1] read?
**A.** inactive

**Q.** And the Potency [2]?
**A.** inactive

**Q.** Which Potency [1] does the source give for `COc1ccc2c(c1)/C(=C/c1cnc[nH]1)C(=O)N2` here?
**A.** 7.31 µM (active)

**Q.** And the Potency [2]?
**A.** 5.17 µM (active)

**Q.** What about the Potency [3] of the same compound?
**A.** inactive

**Q.** And the Potency [4]?
**A.** inactive

**Q.** And the Potency [5]?
**A.** inactive

**Q.** For `C1=C2CCCN[C@H]2[C@@H]2C[C@H]1[C@H]1CCCCN1C2`, which Potency [1] is on record?
**A.** inactive

**Q.** And the Potency [2]?
**A.** inactive

**Q.** For `C[C@]12CC[C@@H](O)C[C@H]1CC[C@@H]1[C@@H]2CC[C@]2(C)C(=O)CC[C@@H]12`, which Potency [1] is on record?
**A.** inactive

**Q.** What about the Potency [2] of the same compound?
**A.** inactive

**Q.** With `CCCN1CCO[C@H]2c3cc(O)ccc3OC[C@@H]21` as the compound, how does the Potency [1] read?
**A.** inactive

**Q.** What about the Potency [2] of the same compound?
**A.** inactive

**Q.** For `CC(=O)OC12C(O)C(C)C3(O)C4C=C(C)C(=O)C4CC(CO)=CC3C1C2(C)C` (stereo not given), which Potency [1] is on record?
**A.** inactive

**Q.** And the Potency [2]?
**A.** inactive

**Q.** With `Cc1c(Cl)cccc1S(=O)(=O)Nc1nc(CC(=O)N2CCN(C)CC2)cs1` as the compound, how does the Potency [1] read?
**A.** inactive

**Q.** What about the Potency [2] of the same compound?
**A.** inactive

**Q.** With `COc1cc(C)[nH]c(=O)c1CNC(=O)c1c(C)n([C@H](C)C2CCOCC2)c2ccccc12` as the compound, how does the Potency [1] read?
**A.** inactive

**Q.** What about the Potency [2] of the same compound?
**A.** inactive

**Q.** With `C/C=C(\C)C(=O)O[C@H]1[C@H](OC(C)=O)[C@]2(CO)[C@H](O)[C@H](O)[C@]3(C)C(=CCC4[C@@]5(C)CC[C@H](O[C@@H]6O[C@H](C(=O)O)[C@@H](O)[C@H](O[C@@H]7OC[C@H](O)[C@H](O[C@@H]8OC[C@H](O)[C@H](O)[C@H]8O)[C@H]7O)[C@H]6O[C@@H]6O[C@H](CO)[C@@H](O)[C@H](O)[C@H]6O)C(C)(C)C5CC[C@]43C)[C@@H]2CC1(C)C` (stereo not given in full) as the compound, how does the outcome [1] read?
**A.** inactive [at 9.29 µM]

**Q.** What about the outcome [2] of the same compound?
**A.** inactive [at 9.29 µM]

**Q.** What does the source list for `CCN1CC2(COC)C3[C@@H](OC)C4C1C3(C1C[C@]3(O)[C@H](OC(=O)c5ccccc5)C1[C@]4(OC(C)=O)[C@@H](O)[C@@H]3OC)[C@H](OC)C[C@H]2O` (stereo not given in full)?
**A.** Potency [1]: inactive; Potency [2]: inactive

**Q.** With `CCC(C)(C#N)O[C@@H]1O[C@H](CO)[C@@H](O)[C@H](O)[C@H]1O` (stereo not given in full) as the compound, how does the Potency [1] read?
**A.** inactive

**Q.** And the Potency [2]?
**A.** inactive

**Q.** What does the source list for `Cc1cn(C[C@H](N)C(=O)O)c(=O)n(Cc2cc(-c3ccccc3)sc2C(=O)O)c1=O`?
**A.** Potency [1]: inactive; Potency [2]: inactive

**Q.** What does the source list for `CCN1C[C@]2(COC(=O)c3ccccc3N3C(=O)C[C@H](C)C3=O)CC[C@H](OC)[C@@]34[C@@H]5C[C@H]6[C@H](OC)[C@@H]5[C@](O)(C[C@@H]6OC)[C@](O)([C@@H](OC)[C@H]23)[C@@H]14`?
**A.** Potency [1]: inactive; Potency [2]: inactive
